Test results taken from PubChem BioAssay (NCI).
About 79,000 compounds went through this panel and 15% of them were active in at least one assay; those are over-represented in the sample as a whole. A number with no mark means an inactive call. Calls of active or inactive are those of the source. No stated cut-off is given here; in the data, active means growth inhibition above about 70%; inactive means the rest.

Assay: NCI Yeast Anticancer Drug Screen. Data for the rad50 strain (AID 155);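 further: 0% = growth of vehicle-only cultures of the same strain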
Details: S. cerevisiae rad50 strain growth inhibition; at 50.0 µM; active compounds read high
How it was run: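 Inhibition values express reduced yeast growth in compound-treated cultures relative to vehicle-treated controls.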
In the case of `C/C=N\N1C(=O)c2ccccc2C1=O`, the growth inhibition is reported as 11.5%.
`[Cl][Ce]([Cl])[Cl]` gave a growth inhibition of 28.1%.
In the case of `CCCCN(CCCC)CCCCCCCCCCCO`, the growth inhibition is reported as 38.7%.
`CCCCCCCCCCCCCCCCCCCOc1ccc(OCCCCCCCCCC)cc1` gave a growth inhibition of 33.9%.
Compound `Cc1ccc(NC(=O)CSc2nnc(Cc3ccccc3)o2)c(C)c1` has a growth inhibition of -26.8%.
`CCN(CC)CCNc1ccccc1` gave a growth inhibition of -0.45%.
Compound `Cc1ccc(N=Nc2ccc([N+](=O)[O-])cc2)c([N+](=O)[O-])c1` has a growth inhibition of 10.9%.
With `C/C(=C\c1ccc(F)cc1)C(=O)O` the growth inhibition was 20.2%.
For `COc1ccc(-c2cc(-c3ccc(OC)cc3)cc(-c3ccc(OC)cc3)c2)cc1`, the growth inhibition was -19.5%.
With `CCOC(=O)C12CCCC1(O)N(NC(=O)c1ccccc1)C(C)=C2C(=O)OC` (stereo not given) the growth inhibition was 10.8%.
`NCCNCCCCCCCCCCCCOS(=O)(=O)O` showed a growth inhibition of -32.8%.
`COc1ccc(CNc2cnc3cc(N)ccc3n2)cc1OC` showed a growth inhibition of -12.3%.
`COc1ccc(/C(=C/n2ccnc2)C(O)c2ccc(OC)c(OC)c2)cc1OC` (stereo not given) gave a growth inhibition of -16.5%.
In the case of `CC(C)(c1ccccc1)C(C)(C)c1nc(-c2ccccc2)cc(-c2ccccc2)n1`, the growth inhibition is reported as -23.4%.
`Cc1cccc([B-]23OCC[N+]2(CNC(=O)c2ccccc2O)CCO3)c1` (stereo not given) showed a growth inhibition of -21.6%.
`O=c1[nH]c2ccccc2c(O)c1O` showed a growth inhibition of 24.4%.
With `N#Cc1cc2c3ccccc3ncc2c2ccccc12` the growth inhibition was 0.95%.
Compound `OCC1SC(O)C(O)C(O)C1O` (stereo not given) has a growth inhibition of 28.2%.
With `CO/N=C1/c2sccc2[C@H](NC(=O)C(Cc2ccccc2)NC(=O)OC(C)(C)C)[C@@H]1O` (stereo not given in full) the growth inhibition was -18.2%.
`CC(C)(C)OC(=O)CNC(=O)C(CSC(c1ccccc1)(c1ccccc1)c1ccccc1)N1C(=O)c2ccccc2C1=O` (stereo not given) showed a growth inhibition of 45.9%.
With `CCCC(=O)/C=C\c1ccccc1` the growth inhibition was 21.6%.
`O=C(CCC(=O)Nc1ccc(Cl)cc1)CC(=O)c1ccc2ccccc2c1` gave a growth inhibition of -51%.
Compound `CN(C)Cc1cc(C(C)(C)C)ccc1-c1ccc(C(C)(C)C)cc1CN(C)C` has a growth inhibition of -42.4%.
With `COc1ccc(C(=O)CCl)c(O)c1OC` the growth inhibition was -4.95%.
Compound `O=CN/C=C/c1ccccc1O` has a growth inhibition of -5%.
With `Cc1ccc(C)c(NC(=O)Oc2cc(C)c(Cl)cc2C(C)C)c1` the growth inhibition was 85.8% (active).
With `Cc1nc(C(Cl)(Cl)Cl)nc(C(Cl)(Cl)Cl)n1` the growth inhibition was 19.9%.
Work on `CC(=O)NC(CCCN(Cc1ccccc1)C(=O)NCCCl)C(=O)NCc1ccccc1` (stereo not given) yielded a growth inhibition of 13.7%.
For `CC1c2c(cc(=O)n(C)c2O)C(=O)N1Cc1ccccc1` (stereo not given), the growth inhibition was 2%.
In the case of `O=C1CCCC1CN1CCCCC1` (stereo not given), the growth inhibition is reported as 3.25%.
For `CC1=CC(=O)C(=CN2C(=O)/C(=C\c3cccnc3)NC2=S)C(=O)O1`, the growth inhibition was -21.2%.
For `Cc1cnc(NCCCCNc2ncc(C)c(-c3ccccc3O)n2)nc1-c1ccccc1O`, the growth inhibition was -5.25%.
With `Cc1nc(C)c(C(=O)NNC(=O)C[n+]2ccccc2)cc1C(=O)NNC(=O)C[n+]1ccccc1` the growth inhibition was -27.6%.
With `O=C(O)c1ccccc1C(=O)c1ccc(F)c2ccccc12` the growth inhibition was 11%.
With `O=C1c2ccccc2C(=Cc2cccnc2)c2ccccc21` the growth inhibition was 35.3%.
In the case of `CC(=O)Nc1ccc(S(=O)(=O)NCCC(=O)O)cc1`, the growth inhibition is reported as -9.7%.
In the case of `CC(C(=O)c1ccc(Cl)cc1)C1=NC2NN(c3ccccc3)C(=O)C2=C1C(C)C(=O)c1ccc(Cl)cc1` (stereo not given), the growth inhibition is reported as 10.5%.
For `Clc1ccc(N=C2CCCCC2)cc1`, the growth inhibition was 12.4%.
`Nc1ncnc2nc(I)[nH]c12` showed a growth inhibition of -1.45%.
Compound `O=C(OC1CCC(c2ccccc2)C1)c1cc([N+](=O)[O-])cc([N+](=O)[O-])c1` (stereo not given) has a growth inhibition of 35%.

Assay: NCI Yeast Anticancer Drug Screen. Data for the mec2-1 strain (AID 157)
Details: S. cerevisiae mec2-1 strain, at 50.0 µM, active compounds read high
How it was run: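 Yeast mec2-1 mutant treated with compound. Readout: growth inhibition vs vehicle controls.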
With `C/C=N\N1C(=O)c2ccccc2C1=O` the growth inhibition was 13.7%.
Compound `[Cl][Ce]([Cl])[Cl]` has a growth inhibition of 14.2%.
With `CCCCN(CCCC)CCCCCCCCCCCO` the growth inhibition was -8.35%.
`CCCCCCCCCCCCCCCCCCCOc1ccc(OCCCCCCCCCC)cc1` gave a growth inhibition of -2.05%.
`Cc1ccc(NC(=O)CSc2nnc(Cc3ccccc3)o2)c(C)c1` showed a growth inhibition of -63.2%.
For `CCN(CC)CCNc1ccccc1`, the growth inhibition was -13%.
`Cc1ccc(N=Nc2ccc([N+](=O)[O-])cc2)c([N+](=O)[O-])c1` gave a growth inhibition of -11.2%.
Work on `C/C(=C\c1ccc(F)cc1)C(=O)O` yielded a growth inhibition of -0.95%.
Work on `COc1ccc(-c2cc(-c3ccc(OC)cc3)cc(-c3ccc(OC)cc3)c2)cc1` yielded a growth inhibition of -22.8%.
`CCOC(=O)C12CCCC1(O)N(NC(=O)c1ccccc1)C(C)=C2C(=O)OC` (stereo not given) gave a growth inhibition of 21.6%.
`NCCNCCCCCCCCCCCCOS(=O)(=O)O` showed a growth inhibition of -23.6%.
For `COc1ccc(CNc2cnc3cc(N)ccc3n2)cc1OC`, the growth inhibition was -34.5%.
In the case of `COc1ccc(/C(=C/n2ccnc2)C(O)c2ccc(OC)c(OC)c2)cc1OC` (stereo not given), the growth inhibition is reported as -11.8%.
In the case of `CC(C)(c1ccccc1)C(C)(C)c1nc(-c2ccccc2)cc(-c2ccccc2)n1`, the growth inhibition is reported as 4.95%.
`Cc1cccc([B-]23OCC[N+]2(CNC(=O)c2ccccc2O)CCO3)c1` (stereo not given) gave a growth inhibition of -19.8%.
With `O=c1[nH]c2ccccc2c(O)c1O` the growth inhibition was 7.85%.
For `N#Cc1cc2c3ccccc3ncc2c2ccccc12`, the growth inhibition was 16.4%.
In the case of `OCC1SC(O)C(O)C(O)C1O` (stereo not given), the growth inhibition is reported as -5.55%.
In the case of `CO/N=C1/c2sccc2[C@H](NC(=O)C(Cc2ccccc2)NC(=O)OC(C)(C)C)[C@@H]1O` (stereo not given in full), the growth inhibition is reported as -13.1%.
In the case of `CC(C)(C)OC(=O)CNC(=O)C(CSC(c1ccccc1)(c1ccccc1)c1ccccc1)N1C(=O)c2ccccc2C1=O` (stereo not given), the growth inhibition is reported as 32.5%.
Work on `CCCC(=O)/C=C\c1ccccc1` yielded a growth inhibition of -3.7%.
Work on `O=C(CCC(=O)Nc1ccc(Cl)cc1)CC(=O)c1ccc2ccccc2c1` yielded a growth inhibition of -28.9%.
With `CN(C)Cc1cc(C(C)(C)C)ccc1-c1ccc(C(C)(C)C)cc1CN(C)C` the growth inhibition was -17.6%.
With `COc1ccc(C(=O)CCl)c(O)c1OC` the growth inhibition was 5.95%.
Compound `O=CN/C=C/c1ccccc1O` has a growth inhibition of 1.8%.
For `Cc1ccc(C)c(NC(=O)Oc2cc(C)c(Cl)cc2C(C)C)c1`, the growth inhibition was 99.2% (active).
Compound `Cc1nc(C(Cl)(Cl)Cl)nc(C(Cl)(Cl)Cl)n1` has a growth inhibition of 47%.
`CC(=O)NC(CCCN(Cc1ccccc1)C(=O)NCCCl)C(=O)NCc1ccccc1` (stereo not given) gave a growth inhibition of -25.5%.
`CC1c2c(cc(=O)n(C)c2O)C(=O)N1Cc1ccccc1` (stereo not given) showed a growth inhibition of 5.75%.
For `O=C1CCCC1CN1CCCCC1` (stereo not given), the growth inhibition was -31.8%.
For `CC1=CC(=O)C(=CN2C(=O)/C(=C\c3cccnc3)NC2=S)C(=O)O1`, the growth inhibition was -12.2%.
`Cc1cnc(NCCCCNc2ncc(C)c(-c3ccccc3O)n2)nc1-c1ccccc1O` gave a growth inhibition of 1.55%.
Compound `Cc1nc(C)c(C(=O)NNC(=O)C[n+]2ccccc2)cc1C(=O)NNC(=O)C[n+]1ccccc1` has a growth inhibition of -4.15%.
`O=C(O)c1ccccc1C(=O)c1ccc(F)c2ccccc12` showed a growth inhibition of 26.9%.
Work on `O=C1c2ccccc2C(=Cc2cccnc2)c2ccccc21` yielded a growth inhibition of 31.9%.
Compound `CC(=O)Nc1ccc(S(=O)(=O)NCCC(=O)O)cc1` has a growth inhibition of -16.6%.
For `CC(C(=O)c1ccc(Cl)cc1)C1=NC2NN(c3ccccc3)C(=O)C2=C1C(C)C(=O)c1ccc(Cl)cc1` (stereo not given), the growth inhibition was -12.3%.
For `Clc1ccc(N=C2CCCCC2)cc1`, the growth inhibition was -12.5%.
`Nc1ncnc2nc(I)[nH]c12` showed a growth inhibition of 1.25%.
Compound `O=C(OC1CCC(c2ccccc2)C1)c1cc([N+](=O)[O-])cc([N+](=O)[O-])c1` (stereo not given) has a growth inhibition of 25.9%.
